From PubChem BioAssay (NCATS)
Results filed as inconclusive are left out. This is one part of the list. Where a call stands in place of a potency, no number is given. Activity calls are given as the source filed them. Unless noted, calls follow the shape of the dose curve; as a rule, active = well fitted curve in the direction sought with a large enough effect; inconclusive = small, poorly fitted or top-dose-only effect, or another doubt; inactive = no such curve, though single readings can be large; an effect the other way counts as inactive or inconclusive.

Tests used:
[1] = molecular target: Mitogen-activated protein kinase 10 (Mus musculus) (UniProt Q61831); assay: JNK3 AlphaScreen Assay (AID 530; active = well fitted curve in either direction with a large enough effect, not every such curve was filed as active;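 also: kinase came from lysate of stimulated human HepG2 cells; signal reports phosphorylation of biotinylated GST-cJun 1-79 at Ser73 with 10 µM ATP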); details: JNK3 lysate, c-Jun phosphorylation; series mostly up to 57.1 µM
How it was run: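 Phosphorylation of biotinylated GST-cJun(1-79) at Ser73 is measured by AlphaScreen proximity luminescence. Enzyme is JNK3 in HepG2 lysates activated with interleukin-1beta and tumor necrosis factor alpha; ATP is 10 uM final.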

[2] = molecular target: Cytochrome P450 3A4 (Homo sapiens) (UniProt P08684); assay: qHTS Assay for Activators of Cytochrome P450 3A4 (AID 885); details: recombinant CYP3A4, Luciferin-PPXE luminescence, 60 min; series mostly up to 57.1 µM; also: nearly all actives have a fitted effect of over 65% in size
How it was run: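 Luminescent readout of luciferin formed from 25 uM Luciferin-PPXE (KM level) by 20 nM CYP3A4 in 200 mM KPO4, with 60 min NADPH-driven reaction at room temperature after 10 min compound exposure. Ketoconazole (57 uM) defined 100% inhibition.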

[3] = molecular target: Cytochrome P450 3A4 (Homo sapiens) (UniProt P08684); assay: qHTS Assay for Inhibitors and Substrates of Cytochrome P450 3A4 (AID 884); details: recombinant CYP3A4, Luciferin-PPXE luminescence; series mostly up to 57.1 µM; also: nearly all actives have a fitted effect of over 50% in size; also: potency is read from the fitted curve at half-maximal effect
How it was run: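 Luminescent readout of luciferin produced by CYP3A4 (20 nM) dealkylation of Luciferin-PPXE, 25 uM (its KM). NADPH-driven reaction ran 60 min at RT after 10 min compound preincubation; data scaled to 57 uM ketoconazole as 100% inhibition.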

[4] = molecular target: Bifunctional 3'-5' exonuclease/ATP-dependent helicase WRN (Homo sapiens) (UniProt Q14191); assay: qHTS for Inhibitors of WRN Helicase: Confirmatory Assay for Cherry-picked Compounds. (AID 720497); details: WRN helicase DNA unwinding, fluorescence kinetic; series mostly up to 57.1 µM; also: potency is read from the fitted curve at half-maximal effect; nearly all actives have a fitted effect of over 65% in size
How it was run: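 WRN (20 nM) was preincubated 15 min at RT with compound, then started with 100 nM forked duplex oligonucleotide and 2 mM ATP. Unwinding was read kinetically by red fluorescence (ex 525/em 598 nm), normalized to enzyme-free and uninhibited controls.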

[5] = molecular target: RecQ-like DNA helicase BLM (Homo sapiens) (UniProt P54132); assay: qHTS for Inhibitors of WRN Helicase: BLM Helicase Counterscreen for WRN Inhibitors (AID 720503); details: Recombinant BLM helicase DNA unwinding, red fluorescence; series mostly up to 57.1 µM; also: nearly all actives have a fitted effect of over 60% in size
How it was run: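 Reactions were started with 100 nM DNA substrate and 2 mM ATP (final) after compound and 1 nM BLM stood 15 min at room temperature in Tris-HCl pH 8.0 buffer with NaCl, MgCl2, DTT and Tween-20. Two red-fluorescence reads 15 min apart were normalized against DMSO and no-enzyme wells.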

[6] = molecular target: DNA polymerase kappa (Homo sapiens) (UniProt Q9UBT6); assay: qHTS for Inhibitors of Polymerase Kappa: Confirmatory Assay for Cherry-picked Compounds (AID 720501); details: purified Pol-kappa, fluorescent strand-displacement substrate; also: potency is read from the fitted curve at half-maximal effect
How it was run: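 Human Pol-kappa, dispensed at 10 nM, was preincubated with compounds for 15 min at room temperature. Reactions were started with primer/template substrate (50 nM final) carrying a TAMRA reporter strand and BHQ-2-quenched template, and fluorescence (ex 525/em 598 nm) was read at 0 and 10 min.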

[7] = molecular target: DNA dC->dU-editing enzyme APOBEC-3G (Homo sapiens) (UniProt Q9HC16); assay: qHTS for inhibitors of Vif-A3G interactions: Validation (AID 588379); details: Vif-A3G protein interaction assay; series mostly up to 46.1 µM
How it was run: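 Yellow fluorescence (Ex 488, Em 500-530) of Vif-coexpressing HeLa A3G-eYFP cells, scanned by Acumen cytometer, reports blocked A3G degradation. Cells plated at 700/well overnight at 37 deg C before compound addition, then a further overnight compound incubation at 37 deg C.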

DNA dC->dU-editing enzyme APOBEC-3G (Homo sapiens), sequence (Q9HC16 whole entry, looked up): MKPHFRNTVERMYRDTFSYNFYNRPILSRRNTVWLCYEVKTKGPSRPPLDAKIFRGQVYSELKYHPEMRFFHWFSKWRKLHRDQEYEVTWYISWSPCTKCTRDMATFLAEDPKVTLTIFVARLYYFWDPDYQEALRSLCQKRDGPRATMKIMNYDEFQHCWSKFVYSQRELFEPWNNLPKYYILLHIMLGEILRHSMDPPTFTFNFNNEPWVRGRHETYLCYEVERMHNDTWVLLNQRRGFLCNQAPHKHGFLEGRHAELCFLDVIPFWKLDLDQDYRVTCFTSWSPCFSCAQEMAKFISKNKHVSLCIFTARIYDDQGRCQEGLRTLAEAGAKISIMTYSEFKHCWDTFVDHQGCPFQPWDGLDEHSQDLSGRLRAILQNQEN
Cytochrome P450 3A4 (Homo sapiens), sequence (P08684 whole entry, looked up): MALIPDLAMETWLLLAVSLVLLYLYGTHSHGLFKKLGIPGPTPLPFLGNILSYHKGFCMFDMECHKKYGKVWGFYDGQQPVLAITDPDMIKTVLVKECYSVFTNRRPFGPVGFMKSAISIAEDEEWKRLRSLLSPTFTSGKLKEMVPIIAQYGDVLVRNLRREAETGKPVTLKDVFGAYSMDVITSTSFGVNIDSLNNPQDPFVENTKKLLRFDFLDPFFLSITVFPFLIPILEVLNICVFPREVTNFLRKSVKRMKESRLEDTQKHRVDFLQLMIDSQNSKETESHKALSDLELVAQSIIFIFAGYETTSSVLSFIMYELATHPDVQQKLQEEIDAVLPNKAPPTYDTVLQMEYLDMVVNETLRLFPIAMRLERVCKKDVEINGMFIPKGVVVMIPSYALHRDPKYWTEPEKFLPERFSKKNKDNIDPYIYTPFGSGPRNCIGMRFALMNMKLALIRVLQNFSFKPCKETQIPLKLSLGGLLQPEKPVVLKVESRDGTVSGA
Bifunctional 3'-5' exonuclease/ATP-dependent helicase WRN (Homo sapiens), sequence (Q14191 whole entry, looked up): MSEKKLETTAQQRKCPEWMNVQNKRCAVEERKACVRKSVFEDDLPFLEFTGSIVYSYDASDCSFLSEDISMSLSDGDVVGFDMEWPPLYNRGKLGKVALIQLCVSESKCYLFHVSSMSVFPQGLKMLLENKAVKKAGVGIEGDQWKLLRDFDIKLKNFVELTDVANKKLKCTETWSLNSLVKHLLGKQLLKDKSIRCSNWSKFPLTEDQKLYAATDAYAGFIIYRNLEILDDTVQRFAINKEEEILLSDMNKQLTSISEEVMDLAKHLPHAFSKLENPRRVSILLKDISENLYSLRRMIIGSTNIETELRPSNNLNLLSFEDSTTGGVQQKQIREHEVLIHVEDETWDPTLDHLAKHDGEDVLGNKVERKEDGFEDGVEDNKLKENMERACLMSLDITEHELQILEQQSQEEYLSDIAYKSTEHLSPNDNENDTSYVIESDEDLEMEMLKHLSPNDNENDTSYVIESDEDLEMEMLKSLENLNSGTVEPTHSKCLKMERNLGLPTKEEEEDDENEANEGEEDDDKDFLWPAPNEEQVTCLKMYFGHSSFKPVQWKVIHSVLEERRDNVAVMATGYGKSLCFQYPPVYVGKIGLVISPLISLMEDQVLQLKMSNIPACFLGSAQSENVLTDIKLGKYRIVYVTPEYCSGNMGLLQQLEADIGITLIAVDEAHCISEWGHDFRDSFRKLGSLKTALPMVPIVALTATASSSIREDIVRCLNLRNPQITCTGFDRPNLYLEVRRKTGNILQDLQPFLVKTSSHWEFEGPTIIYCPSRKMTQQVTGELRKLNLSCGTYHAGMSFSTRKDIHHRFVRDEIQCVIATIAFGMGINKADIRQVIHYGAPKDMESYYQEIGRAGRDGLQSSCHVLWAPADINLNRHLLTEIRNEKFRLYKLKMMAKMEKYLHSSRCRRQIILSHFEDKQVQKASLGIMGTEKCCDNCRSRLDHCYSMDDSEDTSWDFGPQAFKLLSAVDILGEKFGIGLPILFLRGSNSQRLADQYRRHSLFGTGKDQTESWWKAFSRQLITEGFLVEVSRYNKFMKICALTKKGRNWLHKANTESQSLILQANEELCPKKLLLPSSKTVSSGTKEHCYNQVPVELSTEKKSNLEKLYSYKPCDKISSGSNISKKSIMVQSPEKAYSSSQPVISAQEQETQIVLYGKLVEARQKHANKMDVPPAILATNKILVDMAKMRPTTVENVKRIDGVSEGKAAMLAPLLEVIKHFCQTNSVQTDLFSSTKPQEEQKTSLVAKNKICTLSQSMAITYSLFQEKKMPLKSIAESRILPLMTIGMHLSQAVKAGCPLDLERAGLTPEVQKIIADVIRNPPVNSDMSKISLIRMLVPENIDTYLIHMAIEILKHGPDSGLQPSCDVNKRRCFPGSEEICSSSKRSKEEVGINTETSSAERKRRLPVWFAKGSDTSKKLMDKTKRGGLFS
DNA polymerase kappa (Homo sapiens), sequence (Q9UBT6 whole entry, looked up): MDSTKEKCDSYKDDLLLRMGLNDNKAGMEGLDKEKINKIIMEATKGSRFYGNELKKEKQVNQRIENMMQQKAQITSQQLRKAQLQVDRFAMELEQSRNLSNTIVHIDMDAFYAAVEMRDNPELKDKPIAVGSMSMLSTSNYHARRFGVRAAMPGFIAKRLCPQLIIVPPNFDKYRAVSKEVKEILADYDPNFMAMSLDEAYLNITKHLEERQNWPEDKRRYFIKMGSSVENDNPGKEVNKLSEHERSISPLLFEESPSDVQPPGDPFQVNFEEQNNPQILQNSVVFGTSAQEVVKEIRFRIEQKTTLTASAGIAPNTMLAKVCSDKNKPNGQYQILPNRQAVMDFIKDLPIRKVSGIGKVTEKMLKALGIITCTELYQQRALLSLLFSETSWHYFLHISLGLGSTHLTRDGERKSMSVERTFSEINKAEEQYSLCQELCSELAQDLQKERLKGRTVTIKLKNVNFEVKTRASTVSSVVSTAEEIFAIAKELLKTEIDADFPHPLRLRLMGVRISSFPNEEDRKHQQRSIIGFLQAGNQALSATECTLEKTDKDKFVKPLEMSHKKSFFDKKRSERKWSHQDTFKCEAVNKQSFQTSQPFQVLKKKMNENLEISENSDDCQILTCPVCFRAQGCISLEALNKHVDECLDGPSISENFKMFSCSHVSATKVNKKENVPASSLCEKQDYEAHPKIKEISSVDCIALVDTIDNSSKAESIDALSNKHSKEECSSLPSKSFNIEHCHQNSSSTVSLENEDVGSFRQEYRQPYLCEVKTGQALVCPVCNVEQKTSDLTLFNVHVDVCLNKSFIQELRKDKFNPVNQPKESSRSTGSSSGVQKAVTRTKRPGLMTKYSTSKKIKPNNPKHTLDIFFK
RecQ-like DNA helicase BLM (Homo sapiens), sequence (P54132 whole entry, looked up): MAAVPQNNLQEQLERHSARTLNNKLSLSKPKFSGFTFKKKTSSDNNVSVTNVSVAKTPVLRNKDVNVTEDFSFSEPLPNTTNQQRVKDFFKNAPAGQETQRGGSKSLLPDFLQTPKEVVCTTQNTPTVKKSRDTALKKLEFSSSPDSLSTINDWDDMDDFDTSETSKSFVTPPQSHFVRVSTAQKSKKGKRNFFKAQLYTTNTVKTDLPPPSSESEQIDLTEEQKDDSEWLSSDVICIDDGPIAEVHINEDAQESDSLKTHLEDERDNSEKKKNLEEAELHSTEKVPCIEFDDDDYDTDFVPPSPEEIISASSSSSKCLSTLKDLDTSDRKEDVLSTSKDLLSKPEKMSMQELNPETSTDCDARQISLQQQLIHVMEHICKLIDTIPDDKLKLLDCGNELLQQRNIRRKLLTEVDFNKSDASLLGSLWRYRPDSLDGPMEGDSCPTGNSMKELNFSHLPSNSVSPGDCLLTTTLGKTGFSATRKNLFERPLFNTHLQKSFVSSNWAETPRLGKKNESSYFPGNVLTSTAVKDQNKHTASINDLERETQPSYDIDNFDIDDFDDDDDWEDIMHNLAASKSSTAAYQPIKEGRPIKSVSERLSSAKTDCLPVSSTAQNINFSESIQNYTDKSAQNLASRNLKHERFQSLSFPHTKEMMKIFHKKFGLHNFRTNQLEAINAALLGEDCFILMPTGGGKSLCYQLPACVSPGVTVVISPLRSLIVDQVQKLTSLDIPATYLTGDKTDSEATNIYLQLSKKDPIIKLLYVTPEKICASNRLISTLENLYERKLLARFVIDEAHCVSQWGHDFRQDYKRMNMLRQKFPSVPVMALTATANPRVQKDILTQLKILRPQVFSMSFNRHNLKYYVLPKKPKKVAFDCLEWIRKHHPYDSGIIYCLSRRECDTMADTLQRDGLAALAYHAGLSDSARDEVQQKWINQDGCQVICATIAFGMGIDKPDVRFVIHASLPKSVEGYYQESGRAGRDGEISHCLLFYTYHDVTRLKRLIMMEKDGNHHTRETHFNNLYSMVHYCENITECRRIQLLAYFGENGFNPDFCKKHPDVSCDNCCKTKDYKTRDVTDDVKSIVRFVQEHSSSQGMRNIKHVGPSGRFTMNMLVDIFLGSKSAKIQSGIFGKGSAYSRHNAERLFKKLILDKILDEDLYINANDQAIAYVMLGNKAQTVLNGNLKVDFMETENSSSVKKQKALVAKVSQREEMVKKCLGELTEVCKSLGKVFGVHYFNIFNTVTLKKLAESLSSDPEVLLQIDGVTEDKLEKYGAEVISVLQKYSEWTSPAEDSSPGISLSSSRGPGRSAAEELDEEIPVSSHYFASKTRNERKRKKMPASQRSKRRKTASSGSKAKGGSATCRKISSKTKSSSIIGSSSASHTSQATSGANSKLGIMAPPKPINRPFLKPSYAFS

CC(=O)N1CC=CC1(CC(C)C)C(=O)NCC1CC1 (centres undefined)
outcome [1]: inactive
Potency [2]: inactive

COC(=O)CNC(=O)C1(C)C=CC2(CCCCC2)N1C(=O)OC (centres undefined)
outcome [1]: inactive
Potency [2]: inactive

COC(=O)c1ccc(C(/C=C/[C@@H](C)C(=O)N(C)C)NC(=O)OCc2ccccc2)cc1 (some centres undefined)
outcome [1]: inactive
Potency [2]: inactive

CNC(=O)[C@H](C)/C=C(\c1cccnc1)C(NC(=O)OCc1ccccc1)c1ccc(C(=O)OC)cc1 (some centres undefined)
outcome [1]: inactive
Potency [2]: inactive

CNC(=O)C1(C)C=CC2(CCCCC2)N1C(=O)OC (centres undefined)
outcome [1]: inactive
Potency [2]: inactive

COC(=O)c1ccc(C(NC(=O)OCc2ccccc2)/C(C)=C/[C@@H](C)C(=O)NCc2cccnc2)cc1 (some centres undefined)
outcome [1]: inactive
Potency [3]: 0.794 µM (active)
Potency [2]: inactive

COC(=O)CCCCCN1C(=O)NC(CC2CC2)C(C(=O)OCc2ccccc2)=C1C (centres undefined)
outcome [1]: inactive
Potency [2]: inactive

Cc1cc(CNC(=O)C(C)Cc2ccccc2)nn1C (centres undefined)
outcome [1]: inactive
Potency [3]: 10 µM (active)
Potency [2]: inactive

COC(=O)c1ccc(C(NC(=O)OCc2ccccc2)/C(=C/[C@@H](C)C(=O)NCc2cc(C)on2)c2cccnc2)cc1 (some centres undefined)
outcome [1]: inactive
Potency [3]: 1.58 µM (active)
Potency [2]: inactive

COC(=O)c1ccc(C(NC(=O)OCc2ccccc2)/C(I)=C/[C@@H](C)C(=O)NCC2CC2)cc1 (some centres undefined)
outcome [1]: inactive
Potency [3]: 3.98 µM (active)
Potency [2]: inactive

COC(=O)[C@@]1(C)C[C@@H]1[C@@H](NC(=O)[C@@]1(C)C[C@@H]1[C@@H](NC(=O)[C@@]1(C)C[C@@H]1[C@@H](NC(=O)[C@@]1(C)C[C@@H]1[C@@H](NC(=O)OCc1ccccc1)c1ccccc1)c1ccccc1)c1ccccc1)c1ccccc1
outcome [1]: inactive
Potency [2]: inactive

CCCCCCN(C(=O)CCCCCN1C(=O)NC(c2ccc(-c3ccccc3)cc2)C(C(=O)OCc2ccccc2)=C1C)C(C(=O)NCCCC)c1ccc(O)c(C(=O)OC)c1 (centres undefined)
outcome [1]: inactive
Potency [3]: 10 µM (active)
Potency [2]: inactive

CC(=O)N1CC=CC1(CC(C)C)C(=O)NCc1cc(F)cc(C(F)(F)F)c1 (centres undefined)
outcome [1]: inactive
Potency [3]: 12.6 µM (active)
Potency [2]: inactive

COC(=O)c1ccc(C(NC(=O)OCc2ccccc2)/C(C)=C/[C@@H](C)C(=O)NCc2cc(F)cc(F)c2)cc1 (some centres undefined)
outcome [1]: inactive
Potency [3]: 3.16 µM (active)
Potency [2]: inactive

CCCCCCN(C(=O)CCCCCN1C(=O)NC(c2ccc(-c3ccccc3)cc2)C(C(=O)OCc2ccccc2)=C1C)C(C(=O)NCCCC)c1ccc(OCC(=O)O)c(C(=O)O)c1 (centres undefined)
outcome [1]: inactive
Potency [2]: inactive

COC(=O)c1ccc(C(NC(=O)OCc2ccccc2)/C(F)=C/[C@@H](C)C(=O)N(C)Cc2cccnc2)cc1 (some centres undefined)
outcome [1]: inactive
Potency [3]: 2 µM (active)
Potency [2]: inactive

CC(C)NC(=O)[C@H]1C[C@@H]1[C@H](NC(=O)OCc1ccccc1)c1ccccc1
outcome [1]: inactive
Potency [2]: inactive

COC(=O)N1[C@H](C)C=C[C@]1(Cc1ccccc1)C(=O)NCc1ccc(C)o1
outcome [1]: inactive
Potency [2]: inactive

CCCCCCN(C(=O)CCCCCN1C(=O)NC(C2CCCCC2)C(C(=O)OCc2ccccc2)=C1C)C(C(=O)NCCCC)c1ccc(OCC(=O)OC)c(C(=O)OC)c1 (centres undefined)
outcome [1]: inactive
Potency [3]: 3.16 µM (active)
Potency [2]: inactive

COC(=O)CNC(=O)[C@@]1(C)C=C[C@@H](Cc2ccccc2)N1C(C)=O
outcome [1]: inactive
Potency [2]: inactive

CCCCCCN(C(=O)CCCCCN1C(=O)NC(c2ccc(C3CCCCC3)cc2)C(C(=O)OCc2ccccc2)=C1C)C(C(=O)NCCCC)c1ccc(OCC(=O)OC)c(C(=O)OC)c1 (centres undefined)
outcome [1]: inactive
Potency [3]: 2 µM (active)
Potency [2]: inactive

COC(=O)c1ccc(C(NC(=O)OCc2ccccc2)/C(=C/[C@@H](C)C(=O)NCCc2c[nH]c3ccccc23)c2cccnc2)cc1 (some centres undefined)
outcome [1]: inactive
Potency [3]: 1.58 µM (active)
Potency [2]: inactive

CCCCCCN(C(=O)CCCCCN1C(=O)NC(c2ccc([N+](=O)[O-])cc2)C(C(=O)OCc2ccccc2)=C1C)C(C(=O)NCCCC)c1ccc(OCC(=O)OC)c(C(=O)OC)c1 (centres undefined)
outcome [1]: inactive
Potency [3]: 2 µM (active)
Potency [2]: inactive

COC(=O)c1ccc(C(NC(=O)OCc2ccccc2)/C(I)=C/[C@@H](C)C(=O)NCc2ccc(C)o2)cc1 (some centres undefined)
outcome [1]: inactive
Potency [3]: 10 µM (active)
Potency [2]: inactive

CSc1nnc(SCc2nc3sc(C(=O)O)c(C)c3c(=O)[nH]2)s1
Potency [4]: 13.6 µM (active)
Potency [5]: inactive

COCCNC(=O)Nc1ccc2nc(-c3ccco3)c(-c3ccco3)nc2c1
Potency [6]: 3.77 µM (active)

Cc1cccc(-c2cc(=O)c3cc(Br)ccc3o2)c1
Potency [3]: 12.6 µM (active)
Potency [2]: inactive
Potency [7]: inactive

O=C(Cc1ccc(Cl)cc1)c1c(O)cc(O)cc1O
Potency [3]: 5.01 µM (active)
Potency [2]: inactive
Potency [7]: inactive

CC(=O)OC1CCC2(C)C3CCC4(C)C(CC5CCCCC54C(C)=O)C3CC(=O)[C@@]2(O)C1 (some centres undefined)
Potency [3]: 10 µM (active)
Potency [2]: inactive
Potency [7]: inactive

C=C(CO)C1Cc2c(ccc3c(=O)c4c(oc23)COc2cc(OC)c(OC)cc2-4)O1 (centres undefined)
Potency [3]: inactive
Potency [7]: inactive

COc1ccc(/C=C/C(=O)c2ccc(C)s2)cc1
Potency [3]: inactive
Potency [7]: inactive

CC(=O)[C@@H]1[C@H]2[C@H](C(=O)[C@H]3OC[C@@H]2O3)[C@H]2C=Cc3ccccc3N21
Potency [2]: inactive
Potency [7]: inactive
